The text below walks through data of PubChem BioAssay (EPA / NIEHS).

The nature of assay [1]: ATG_XTT_Cytotoxicity: Cytotoxicity Assessment in the Attagene TRANS-FACTORIAL HepG2 Assay (AID 2283584).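 As to AC50: XTT signal for cell number as viability in transfected HepG2 cells; cells exposed to compound for 24 h before reading; active means loss of viability signal versus DMSO baseline.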 In a few lines:
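HepG2 cells transiently transfected with GAL4-UAS multiple reporter units, dosed 24 h; cytotoxicity read by XTT as loss of signal versus DMSO baseline.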

Read-out in assay [2]: solute carrier (SLCO1B1), SLCO1B1 (gene 10599)
As to the kind of experiment: LTEA_HepaRG_SLCO1B1: Life Technologies and Expression Analysis (LTEA) Assay for solute carrier (SLCO1B1) using HepaRG (AID 2283530; active = hit-call score of the fitted dose curve at least 0.9, where 1 is the maximum; inactive = score below 0.9). The conditions noted are these: mRNA level, 48 h; actives raise or lower the signal. In a few lines:
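Differentiated human HepaRG cells were exposed for 48 h in serum-free induction medium to eight half-log concentrations, top 100 uM, in 0.5% DMSO. SLCO1B1 mRNA was measured by qRT-PCR, normalized to ACTB, GAPDH and POLR2A, and fitted bidirectionally against DMSO.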

Read-out in assay [3]: sulfotransferase 2A1 (SULT2A1), SULT2A1 (gene 6822)
As to the kind of experiment: LTEA_HepaRG_SULT2A1: Life Technologies and Expression Analysis (LTEA) Assay for sulfotransferase 2A1 (SULT2A1) using HepaRG (AID 2283531; active = hit-call score of the fitted dose curve at least 0.9, where 1 is the maximum; inactive = score below 0.9). The note with it: mRNA level, 48 h; actives raise or lower the signal. A digest of the protocol: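 HepaRG human liver cells, 48 h exposure in serum-free induction medium to 8 half-log concentrations topping at 100 µM (0.5% DMSO), duplicate wells. SULT2A1 mRNA measured by TaqMan qRT-PCR, normalized to ACTB/GAPDH/POLR2A; bidirectional fit against DMSO.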

Read-out in assay [4]: Transforming Growth Factor (TGFA), TGFA (gene 7039)
Briefly: LTEA_HepaRG_TGFA: Life Technologies and Expression Analysis (LTEA) Assay for Transforming Growth Factor (TGFA) using HepaRG (AID 2283532; active = hit-call score of the fitted dose curve at least 0.9, where 1 is the maximum; inactive = score below 0.9). The conditions noted are these: mRNA level, 48 h; actives raise or lower the signal. A digest of the protocol: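 Differentiated human HepaRG cells, plated 48 h then switched to serum-free induction medium, were exposed in duplicate for 48 h to 8-point half-log series from 100 uM in 0.5% DMSO. TGFA mRNA measured by qRT-PCR, normalized to ACTB/GAPDH/POLR2A, bidirectional fit versus DMSO.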

Read-out in assay [5]: Transforming Growth Factor (TGFB1), TGFB1 (gene 7040)
As to the kind of experiment: LTEA_HepaRG_TGFB1: Life Technologies and Expression Analysis (LTEA) Assay for Transforming Growth Factor (TGFB1) Transporter using HepaRG (AID 2283533; active = hit-call score of the fitted dose curve at least 0.9, where 1 is the maximum; inactive = score below 0.9). The note with it: mRNA level, 48 h; actives raise or lower the signal. In a few lines: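 Differentiated HepaRG cells exposed 48 hr in serum-free induction medium to eight half-log concentrations up to 100 uM (0.5% DMSO), duplicate; TGFB1 mRNA by TaqMan qRT-PCR normalised to ACTB, GAPDH, POLR2A; bidirectional fit against DMSO.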

Read-out in assay [6]: Tumor necrosis factor receptor 1 (TNFRSF1A), TNFRSF1A (gene 7132)
As to the kind of experiment: LTEA_HepaRG_TNFRSF1A: Life Technologies and Expression Analysis (LTEA) Assay for Tumor necrosis factor receptor 1 (TNFRSF1A) using HepaRG (AID 2283535; active = hit-call score of the fitted dose curve at least 0.9, where 1 is the maximum; inactive = score below 0.9). The conditions noted are these: mRNA level, 48 h; actives raise or lower the signal. A digest of the protocol:
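Differentiated HepaRG cells in serum-free induction medium, exposed 48 h in duplicate to 8 half-log concentrations up to 100 uM in 0.5% DMSO. TNFRSF1A mRNA by Fluidigm TaqMan qRT-PCR, normalized to ACTB, GAPDH, POLR2A; bidirectional fit.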

Read-out in assay [7]: Thyroid Hormone Responsive (THRSP), THRSP (gene 7069)
As to the kind of experiment: LTEA_HepaRG_THRSP: Life Technologies and Expression Analysis (LTEA) Assay for Thyroid Hormone Responsive (THRSP) using HepaRG (AID 2283536; active = hit-call score of the fitted dose curve at least 0.9, where 1 is the maximum; inactive = score below 0.9). The note with it: mRNA level, 48 h; actives raise or lower the signal. In a few lines:
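Differentiated human HepaRG cells were exposed in duplicate for 48 h in serum-free induction medium to eight concentrations (top 100 uM, half-log steps, 0.5% DMSO). Expression was quantified by TaqMan qRT-PCR, normalized to ACTB, GAPDH and POLR2A, with bidirectional fitting against DMSO.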

Read-out in assay [8]: UDP glucuronosyltransferase (UGT1A1), UGT1A1 (gene 54658)
Briefly: LTEA_HepaRG_UGT1A1: Life Technologies and Expression Analysis (LTEA) Assay for UDP glucuronosyltransferase (UGT1A1) using HepaRG (AID 2283538; active = hit-call score of the fitted dose curve at least 0.9, where 1 is the maximum; inactive = score below 0.9). The note with it: mRNA level, 48 h; actives raise or lower the signal. A digest of the protocol:
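Human liver HepaRG cultures receive test chemical for 48 h, up to 100 uM in 0.5% DMSO, with phenobarbital induction controls. UGT1A1 mRNA is measured by qRT-PCR and normalized to ACTB, GAPDH and POLR2A.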

Read-out in assay [9]: UDP glucuronosyltransferase (UGT1A6), UGT1A6 (gene 54578)
Briefly: LTEA_HepaRG_UGT1A6: Life Technologies and Expression Analysis (LTEA) Assay for UDP glucuronosyltransferase (UGT1A6) using HepaRG (AID 2283539; active = hit-call score of the fitted dose curve at least 0.9, where 1 is the maximum; inactive = score below 0.9). The note with it: mRNA level, 48 h; actives raise or lower the signal. A digest of the protocol:
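Differentiated HepaRG cells, ~100,000/well, were exposed for 48 h in serum-free induction medium with 0.5% DMSO to 8-point half-log series topping at 100 uM, in duplicate. mRNA measured by Fluidigm TaqMan qRT-PCR, normalized to ACTB, GAPDH and POLR2A.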

Read-out in assay [10]: X-box binding protein 1 (XBP1), XBP1 (gene 7494)
Briefly: LTEA_HepaRG_XBP1: Life Technologies and Expression Analysis (LTEA) Assay for X-box binding protein 1 (XBP1) using HepaRG (AID 2283540; active = hit-call score of the fitted dose curve at least 0.9, where 1 is the maximum; inactive = score below 0.9). The conditions noted are these: mRNA level, 48 h; actives raise or lower the signal. In a few lines:
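Differentiated human HepaRG cells in serum-free induction medium exposed 48 h in duplicate to eight half-log concentrations up to 100 uM in 0.5% DMSO. XBP1 mRNA measured by Fluidigm TaqMan qRT-PCR, normalized to ACTB, GAPDH, POLR2A; bidirectional fitting against DMSO.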

The nature of assay [11]: LTEA_HepaRG_LDH_cytotoxicity: Cytotoxicity Assessment in the Life Technologies and Expression Analysis (LTEA) Assay (AID 2283563).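 As to AC50: LDH activity released into spent culture medium as a marker of cell death.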 In a few lines:
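Differentiated HepaRG cells in serum-free induction medium, exposed 48 h in duplicate to 8 half-log concentrations up to 100 uM in 0.5% DMSO. Cytotoxicity from LDH measured in spent medium, fit relative to DMSO.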

Assay [12] is described as follows: TOX21_p53_BLA_p2_viability: Viability Assessment in the Tox21 HCT-116 p53 Agonism Beta-lactamase Assay, Phase 2 (AID 2283591).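 Also: compound exposure lasted 16 h at 37 °C; actives lower the ATP signal meaning cytotoxicity.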 In a few lines: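 HCT-116 p53-bla cells (4000/well) rested 5 h at 37C, then received compounds in DMSO (217-fold dilution) for 16 h at 37C, 5% CO2. After the CCF4 read, CellTiter-Glo was added; ATP luminescence was read after 30 min at room temperature.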

The target in assay [13] is Cellular tumor antigen p53 (Homo sapiens) (UniProt P04637). As to the kind of experiment: TOX21_p53_BLA_p2_ratio: Tox21 HCT-116 p53 Agonism Beta-lactamase Assay, Ratio, Phase 2 (AID 2283592). A digest of the protocol: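 HCT-116 cells with p53-responsive beta-lactamase reporter, 4000 cells/well, preincubated 5 h, then compound in DMSO (217-fold dilution) for 16 h at 37C. CCF4-AM substrate 2 h at room temperature; 460/530 nm emission ratio fitted upward versus DMSO.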

Assay [14] can be described thus: TOX21_p53_BLA_p3_viability: Viability Assessment in the Tox21 HCT-116 p53 Agonism Beta-lactamase Assay, Phase 3 (AID 2283593).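 Also: cells exposed to compound for 16 h before reading.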 In a few lines:
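HCT-116 cells (4000/well) rested 5 h at 37C, then got DMSO compounds by pin tool (217-fold dilution) for 16 h at 37C, 5% CO2. After the bla read, CellTiter-Glo was added and luminescence read at 30 min, room temperature.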

Assay [15] in a line: TOX21_p53_BLA_p4_viability: Viability Assessment in the Tox21 HCT-116 p53 Agonism Beta-lactamase Assay, Phase 4 (AID 2283597).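 Also: hits lower the luminescence signal meaning cytotoxicity.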 A digest of the protocol: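 HCT-116 p53-bla cells, 4000/well, dosed after 5 h attachment and incubated 16 h at 37 °C, 5% CO2. Viability from CellTiter-Glo ATP luminescence after 30 min at room temperature, taken after the beta-lactamase read; loss of signal indicates cytotoxicity.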

Assay [16] has as its target Cellular tumor antigen p53 (Homo sapiens) (UniProt P04637). Briefly: TOX21_p53_BLA_p5_ratio: Tox21 HCT-116 p53 Agonism Beta-lactamase Assay, Ratio, Phase 5 (AID 2283599). A digest of the protocol: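 HCT-116 cells carrying a p53-inducible beta-lactamase reporter were seeded at 4000 cells/well and dosed after 5 h with compound in DMSO (217-fold dilution). After 16 h at 37C, CCF4-AM substrate was added for 2 h, and the 460/530 nm emission ratio was scored as gain-of-signal versus DMSO.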

Assay [17] is described as follows: TOX21_p53_BLA_p5_viability: Viability Assessment in the Tox21 HCT-116 p53 Agonism Beta-lactamase Assay, Phase 5 (AID 2283600). In a few lines:
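HCT-116 p53 beta-lactamase reporter cells, 4000/well, were exposed to compound (pin transfer, 217-fold dilution) for 16 hours at 37C. Cellular ATP was read by CellTiter-Glo luminescence after 30 min at room temperature.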

The target in assay [18] is Cellular tumor antigen p53 (Homo sapiens) (UniProt P04637). As to the kind of experiment: TOX21_p53_BLA_p4_ratio: Tox21 HCT-116 p53 Agonism Beta-lactamase Assay, Ratio, Phase 4 (AID 2283601). In a few lines: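 HCT116 cells carrying an inducible beta-lactamase reporter were plated at 4000 cells/well, rested 5 h, then exposed to compounds in DMSO (217-fold dilution) for 16 h at 37C. CCF4-AM substrate was loaded 2 h at room temperature; 460/530 nm emission ratio scored gain-of-signal versus DMSO.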

Assay [19] is described as follows: Tanguay_ZF_120hpf_MORT_legacy: (Legacy) Oregon State University Tanguay Lab 120 Hour Post-fertilization zebrafish Assay for Mortality (AID 2283633).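 As to AC50: fitted as increase in binary mortality versus DMSO negative control.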 A digest of the protocol: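 Dechorionated Tropical 5D wild-type zebrafish embryos, one per well from 6 hpf, static exposure in 0.64% DMSO at 28C until 120 hpf. Mortality scored as binary by brightfield microscopy at 24 and 120 hpf.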

Assay [20] concerns the target Cellular tumor antigen p53 (Homo sapiens) (UniProt P04637). Briefly: TOX21_p53_BLA_p3_ratio: Tox21 HCT-116 p53 Agonism Beta-lactamase Assay, Ratio, Phase 3 (AID 2283596). A digest of the protocol:
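HCT116 p53-bla cells (4000/well) given compound in DMSO (217-fold dilution) after 5 h, incubated 16 h at 37C. CCF4-AM substrate 2 h at room temperature; 460/530 nm emission ratio, gain fitted against DMSO.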

Inconclusive results are not listed. A structure can be active in one record and inactive in another. Active and inactive are the calls of the source. The calls were made as follows, unless noted: active = hit-call score of the fitted dose curve at least 0.9, where 1 is the maximum; inconclusive = response in the unintended direction; inactive = score below 0.9.

Sequence of Cellular tumor antigen p53 (Homo sapiens) (P04637 whole entry, looked up): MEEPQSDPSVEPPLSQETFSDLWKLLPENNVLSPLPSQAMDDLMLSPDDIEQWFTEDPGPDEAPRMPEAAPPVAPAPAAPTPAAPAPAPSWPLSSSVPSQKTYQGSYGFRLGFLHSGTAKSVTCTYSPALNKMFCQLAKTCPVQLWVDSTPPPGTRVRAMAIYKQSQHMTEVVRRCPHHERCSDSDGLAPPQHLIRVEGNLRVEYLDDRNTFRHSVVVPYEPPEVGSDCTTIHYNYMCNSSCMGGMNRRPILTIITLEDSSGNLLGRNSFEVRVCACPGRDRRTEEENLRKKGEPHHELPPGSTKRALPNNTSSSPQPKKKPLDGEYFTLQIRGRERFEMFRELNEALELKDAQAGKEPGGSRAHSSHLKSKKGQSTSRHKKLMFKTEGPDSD

Turning to `CCOP(=S)(OCC)Oc1ccc(S(C)=O)cc1` (stereo unspecified), in assay [1], the outcome was inactive.

`O=C(O)C(Cl)(Cl)Cl`: the outcome in assay [2], in [3], in [4], in [5], in assay [6] and in assay [7] was inactive. For the same compound, the result in assay [8], in assay [9], in assay [10], in assay [11], in [1] and in assay [12] was inactive. Also, the result in assay [13], in assay [14], in assay [15], in assay [16], in assay [17] and in assay [18] was inactive. For the same compound, the compound was called inactive in [19]. For the same compound, the half-maximal activity concentration (AC50) in assay [9] is 9920 nM (active).

Take `C=C(C)C(=O)[O][Sn]([CH2]CCC)([CH2]CCC)[CH2]CCC`: the AC50 was 2570 nM (active) in assay [2]; 76900 nM (active) in assay [3]; 2420 nM (active) in [4]; 2440 nM (active) in [5]; 381 nM (active) in [7]; 9350 nM (active) in assay [8]. For the same compound, the AC50 in [9] was 2630 nM (active); in assay [11], 4200 nM (active); in [1], 2320 nM (active); in assay [12] it was 1880 nM (active); in assay [13], 41100 nM (active); in assay [14] it was 1180 nM (active). Further, the concentration at half-maximal activity (AC50) was 17500 nM (active) in assay [20]; 1500 nM (active) in assay [15]; 35900 nM (active) in assay [16]; 1740 nM (active) in [17]; 28700 nM (active) in assay [18]; 1770 nM (active) in [19]. Also, the compound was called inactive in assay [6] and in assay [10].

For orientation: AC50 means the concentration giving half of the maximal activity seen.
